# In the supplement of paper PMC8728848:
# About 410 targets per protein were measured; listed, in parts, are those with the strongest signals and a random draw of the rest.
# B1: TLEC1 (Arabidopsis thaliana), Q9C5Q9 (protein)
# chain: MSGASSVSSICSSNVSLIPTGPQVFINFRGKDLRKGFMSFLKPALKKEKINVFIDEQEERGKYLISLFDTIGESKIALVIFSEGYCESHWCMDELVKIKEYMDQNRLIIIPIFYRLDLDVVKDLTGKFGDNFWDLVDKYQPEPKKLHKWTEALFSVCELFSLILPKHSDISDRDFVKSIVKAVKKVQKNFFQRRNGEIEYQDFSVPACKLTITMHESPNEEAVQVTVLNEFYQMKNQSPVPSYEFKFWVDLTRPKGNVFMIDARDLSIAWSEDSNHWTWLPLPNQNSNESVMEIAFLKSASWLDVAGKFDTRYLTPRTRYEVVFVVKLEYTFEWETLVKLKLDLPNTWEKPQEQSVDMFDYISDQWLDIPVGEFTTSKKNVGEISFAMYEHECQLWKSGLFVKGVTIRPKY
# Tests used:
# Experiment in all cases: glycan array binding signal (z-score within array); higher = stronger binding
# Conditions in all cases: glycan notation: IUPAC condensed, linker removed
# [1] = biological target: Fuc(a1-2)Gal(b1-3)GalNAc(b1-3)Gal
# Method in brief: (§1)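 The binding signal is a Z-score computed within each array. Data were drawn from 3228 arrays in the Consortium for Functional Glycomics database, restricted to those with a known protein sequence. Scores were averaged over arrays of the same protein sequence at different concentrations or buffers, and over linkers, and negative values can be taken as non-binding.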
# [2] = biological target: Fuc(a1-2)Gal(b1-3)[Fuc(a1-4)]GlcNAc
# Method in brief: as §1
# Fuc(a1-2)Gal(b1-4)Glc = biological target: Fuc(a1-2)Gal(b1-4)Glc
# Method in brief: as §1
# [3] = biological target: Fuc(a1-2)Gal(b1-4)GlcNAc(b1-3)Gal(b1-4)GlcNAc
# Method in brief: as §1
# [4] = biological target: Fuc(a1-2)Gal(b1-4)[Fuc(a1-3)]GalNAc(b1-3)Gal(b1-4)[Fuc(a1-3)]GlcNAc
# Method in brief: as §1
# Fuc(a1-2)[Gal(a1-3)]Gal = biological target: Fuc(a1-2)[Gal(a1-3)]Gal
# Method in brief: as §1
# [5] = biological target: Fuc(a1-2)[Gal(a1-3)]Gal(b1-4)Glc
# Method in brief: as §1
# [6] = biological target: Fuc(a1-2)[GalNAc(a1-3)]Gal(b1-3)GlcNAc
# Method in brief: as §1
# Fuc(a1-3)GlcNAc = biological target: Fuc(a1-3)GlcNAc
# Method in brief: as §1
# [7] = biological target: Gal(a1-3)[Gal(a1-4)]Gal(b1-4)GlcNAc
# Method in brief: as §1
# Gal(a1-4)Gal(b1-4)GalNAc = biological target: Gal(a1-4)Gal(b1-4)GalNAc
# Method in brief: as §1
# [8] = biological target: Gal(b1-3)[GlcNAc(b1-6)]GalNAc
# Method in brief: as §1
# Gal(b1-4)GlcNAc = biological target: Gal(b1-4)GlcNAc
# Method in brief: as §1
# Gal3S(b1-4)Glc6S = biological target: Gal3S(b1-4)Glc6S
# Method in brief: as §1
# Gal3S6S(b1-4)GlcNAc6S = biological target: Gal3S6S(b1-4)GlcNAc6S
# Method in brief: as §1
# Gal6S(b1-4)Glc6S = biological target: Gal6S(b1-4)Glc6S
# Method in brief: as §1
# GalNAc(a1-3)Gal = biological target: GalNAc(a1-3)Gal
# Method in brief: as §1
# Glc(a1-4)Glc = biological target: Glc(a1-4)Glc
# Method in brief: as §1
# [9] = biological target: GlcNAc(b1-2)Gal(b1-3)GlcNAc
# Method in brief: as §1
# [10] = biological target: Man(a1-2)Man(a1-2)Man(a1-3)Man
# Method in brief: as §1
# [11] = biological target: Man(a1-2)Man(a1-2)Man(a1-3)[Man(a1-2)Man(a1-6)[Man(a1-3)]Man(a1-6)]Man(b1-4)GlcNAc(b1-4)GlcNAc
# Method in brief: as §1
# Man(a1-3)[Man(a1-6)]Man = biological target: Man(a1-3)[Man(a1-6)]Man
# Method in brief: as §1
# [12] = biological target: Neu5Ac(a2-3)Gal(b1-3)[Fuc(a1-4)]GlcNAc
# Method in brief: as §1
# [13] = biological target: Neu5Ac(a2-3)Gal(b1-4)[Fuc(a1-3)]GlcNAc6S
# Method in brief: as §1
# [14] = biological target: Neu5Ac(a2-3)[GalNAc(b1-4)]Gal(b1-4)Glc
# Method in brief: as §1
binder,measurement,setting,value
B1,glycan array binding signal (z-score),[1],0.538
same,glycan array binding signal (z-score),[2],-0.075
same,glycan array binding signal (z-score),Fuc(a1-2)Gal(b1-4)Glc,1.08
same,glycan array binding signal (z-score),[3],0.966
same,glycan array binding signal (z-score),[4],1.49
same,glycan array binding signal (z-score),Fuc(a1-2)[Gal(a1-3)]Gal,-0.268
same,glycan array binding signal (z-score),[5],-0.089
same,glycan array binding signal (z-score),[6],0.897
same,glycan array binding signal (z-score),Fuc(a1-3)GlcNAc,1.82
same,glycan array binding signal (z-score),[7],-0.228
same,glycan array binding signal (z-score),Gal(a1-4)Gal(b1-4)GalNAc,-0.13
same,glycan array binding signal (z-score),[8],-0.317
same,glycan array binding signal (z-score),Gal(b1-4)GlcNAc,-0.385
same,glycan array binding signal (z-score),Gal3S(b1-4)Glc6S,1.16
same,glycan array binding signal (z-score),Gal3S6S(b1-4)GlcNAc6S,12.3
same,glycan array binding signal (z-score),Gal6S(b1-4)Glc6S,1.65
same,glycan array binding signal (z-score),GalNAc(a1-3)Gal,-0.288
same,glycan array binding signal (z-score),Glc(a1-4)Glc,-0.148
same,glycan array binding signal (z-score),[9],-0.386
same,glycan array binding signal (z-score),[10],-0.005
same,glycan array binding signal (z-score),[11],-0.509
same,glycan array binding signal (z-score),Man(a1-3)[Man(a1-6)]Man,-0.105
same,glycan array binding signal (z-score),[12],-0.525
same,glycan array binding signal (z-score),[13],-0.464
same,glycan array binding signal (z-score),[14],-0.46
